Only some compounds are listed: those with a hit (about 12% of all), similar ones and a draw of the others.
Ins promoter up – MIN6 insulin promoter up-regulation. MIN6 insulin promoter-GFP reporter, high-content imaging; hits give high values. z-score at 5 µM. hit rate 0.3% among 190,000;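 active = z-score above 3 at 5 µM with at least 500 cells counted in the well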
Insulin prom inh – TRM-6 insulin promoter activity inhibition | inhibition, % at 2 µM | TRM-6 cells (human fetal islet line), insulin promoter-eGFP reporter, imaging; reporter expression induced with tamoxifen | AID 1273 | hit rate 0.9% among 130,000;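 active = inhibition above the mean plus 3 SD, with well images judged a real hit on visual review, cut at about 60% in these data, passing the limit was not always enough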
Lmaj promast – inhibitors of Leishmania major promastigote growth. Leishmania major promastigotes, resazurin fluorescence viability. inhibition, % at 10 µM. hit rate 9% among 200,000; in the data active = inhibition above about 50%;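 also: promastigotes grown with compound for 44 hours at 28 °C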
ROMK primary – modulates human ROMK potassium channel activity | hit rate 2% among 130,000 | Tet-inducible ROMK, thallium flux fluorescence; actives lie on both sides | P48048 | B-score at 10 µM;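 active = signal ratio slope over the read window, or its plate-corrected B-score, at least 3 SD from the plate mean, either direction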;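 also: B-score of the F/F0 ratio slope over 7 to 12 s after thallium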
WT yeast gro inh – growth inhibition of WT yeast, mitochondrial fusion screen. inhibition, % at 10 µM. mitochondrial fusion phenotypic screen, WT strain. hit rate 2.1% among 190,000; in the data active = inhibition above about 58%; tested in S. cerevisiae
KCC2 mod – modulates chloride dependent transport by human KCC2; KCC2 cells, thallium flux FluoZin-2 fluorescence; B-score of Tl+ flux slope (higher = more flux/activation; lower = inhibition) at 10 µM; hit rate 2.2% among 190,000;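 active = thallium flux slope and its plate-corrected score both differing from the plate sample mean at a set confidence after two filtering rounds, in either direction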;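 also: slope of fluorescence scaled to starting intensity during 10 to 20 s after thallium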
* = called active by the depositor.

What do the screens show for `CCOC(=O)C(Oc1ccc2c(-c3ccc(OC)cc3)cc(=O)oc2c1C)c1ccccc1` (stereo not given)?
Insulin prom inh: 4.4; Lmaj promast: 100.3*; KCC2 mod: 0.0547

What do the screens show for `Cc1ccc(NC(=O)C2SC(=Nc3ccccc3)C(C(=O)Nc3ccc(Cl)cc3)=C2N)cc1` (stereo not given)?
Ins promoter up: -1.18; Lmaj promast: -6.3; ROMK primary: 0.0418; WT yeast gro inh: 66.0*; KCC2 mod: 0.74

How did O=C1Nc2ccc(Cl)cc2[C@@](C#CC2CC2)(C(F)(F)F)O1 do in these assays?
Ins promoter up: -0.06; WT yeast gro inh: 82.3*; KCC2 mod: -1.54

How did COC(=O)C1C(=O)NC(SC)=C(C#N)C1c1ccccc1F (stereo not given) do in these assays?
Insulin prom inh: -32.0; Lmaj promast: 81.8*; WT yeast gro inh: -7.2; KCC2 mod: 1.01

What do the screens show for `CN(C)S(=O)(=O)c1ccc(NC(=O)CSc2nnnn2C)cc1`?
Ins promoter up: 0.33; KCC2 mod: 1.7

How did COc1ccc(C(O)(c2ccccc2OC)C(CN2CCOCC2)c2ccccc2)cc1 (stereo not given) do in these assays?
Ins promoter up: -1.93; Lmaj promast: 21.7; ROMK primary: -0.218; WT yeast gro inh: -4.6; KCC2 mod: -0.81

How did COc1ccc(CCC(=O)NCc2cn3ccccc3n2)cc1 do in these assays?
Ins promoter up: 0.67; ROMK primary: 0.0295; KCC2 mod: 0.24

What do the screens show for `CCOC(=O)C1=C(C)N(C2CCCCC2)C(=O)C1`?
Ins promoter up: 0; Lmaj promast: 2.5; ROMK primary: 0.749; WT yeast gro inh: -19.7

Results for O=C(c1ccccc1)N1CCN(CC(O)COCC2CC=CCC2)CC1 (stereo not given) ?
Ins promoter up: 0.04; Lmaj promast: 45.4; ROMK primary: 0.0661; WT yeast gro inh: -5.3; KCC2 mod: -0.294

Results for Cc1ccc(C2/C(=C(\O)c3ccc4c(c3)OCCO4)C(=O)C(=O)N2CCCN(C)C)o1 (stereo not given) ?
Ins promoter up: -0.5; Lmaj promast: -0.8; ROMK primary: 1.12; WT yeast gro inh: 8.3

Results for CCOC(=O)Cc1csc(Nc2ccc(Cl)cc2)n1 ?
Ins promoter up: 1; Insulin prom inh: 50.0; Lmaj promast: -5.5; ROMK primary: 0.0319; WT yeast gro inh: 29.9; KCC2 mod: -0.512

How did CCn1c(=O)n(CC)c2cc(S(=O)(=O)NCCOc3ccccc3)c(C)cc21 do in these assays?
Ins promoter up: 0.67; Insulin prom inh: 0.0; Lmaj promast: 99.5*; ROMK primary: 0.233; WT yeast gro inh: -7.8

How did COc1ccc(OC)c(-c2csc(NC(=O)C3COc4ccccc4O3)n2)c1 (stereo not given) do in these assays?
Ins promoter up: -0.13; Lmaj promast: 14.3; ROMK primary: -0.0218; WT yeast gro inh: 38.5; KCC2 mod: -0.0185

What do the screens show for `COc1ccc(Cn2c(SCc3ccc(C)cc3)nc3cc(OC)c(OC)cc3c2=N)cc1Cl`?
Ins promoter up: -0.78; Insulin prom inh: 50.0; Lmaj promast: 100.4*; WT yeast gro inh: 96.4; KCC2 mod: -0.199

Results for Nc1nc(SCC(=O)Nc2ccccc2)nc2nc3c(cc12)CCCC3 ?
Ins promoter up: -0.09; Insulin prom inh: 25.8; Lmaj promast: 66.0*; ROMK primary: -0.419; WT yeast gro inh: -3.9; KCC2 mod: -1.03

Results for S=C(c1ccc(N2CCOCC2)cc1)N1CCCCC1 ?
Ins promoter up: 0.19; Insulin prom inh: 12.1; Lmaj promast: 81.0*; WT yeast gro inh: 1.8

What do the screens show for `O=S(=O)(NCCC(c1ccc(F)cc1)c1ccco1)c1ccccc1` (stereo not given)?
Ins promoter up: 0.02; Insulin prom inh: -41.2; Lmaj promast: 14.2; ROMK primary: 0.224; WT yeast gro inh: 60.5*; KCC2 mod: -1.1

What do the screens show for `CS(=O)(=O)Cc1cc(N2CCCC2)nc(-c2ccccc2)n1`?
Ins promoter up: -0.82; Lmaj promast: 60.9*; ROMK primary: 0.09; WT yeast gro inh: 2.2; KCC2 mod: 0.0794

How did CCOC(=O)c1c(-c2ccccc2)csc1NC(=O)COc1ccc2c(C)cc(=O)oc2c1 do in these assays?
Ins promoter up: -0.59; Insulin prom inh: -31.2; Lmaj promast: -1.2; ROMK primary: 0.0132; WT yeast gro inh: -2.4; KCC2 mod: 0.89

Results for Cc1cc(=O)c2cc(Cl)ccc2[nH]1 ?
Ins promoter up: 0.22; Lmaj promast: 1.5; ROMK primary: 0.102; WT yeast gro inh: 23.3; KCC2 mod: -0.512

What do the screens show for `COc1ccc(C(=O)Nc2cccnc2)cc1OC`?
Insulin prom inh: 42.1; Lmaj promast: -0.5; ROMK primary: 0.578; WT yeast gro inh: -0.2; KCC2 mod: -0.0427

Results for NC(=O)NC(=O)COC(=O)c1ccc2c(c1)C(=O)N(Cc1ccccc1)C2=O ?
Ins promoter up: -0.19; KCC2 mod: 0.458

How did N=C1/C(=C\c2ccc(-c3cc(Cl)cc(Cl)c3)o2)C(=O)N=C2SC=C(c3ccccc3)N12 do in these assays?
Ins promoter up: 0.22; Lmaj promast: -0.4; WT yeast gro inh: -2.4; KCC2 mod: 1.55

What do the screens show for `CCC(=O)OCCNc1cc(Sc2nccn2C)c2nonc2c1[N+](=O)[O-]`?
Ins promoter up: 0.42; Insulin prom inh: -70.0; Lmaj promast: 84.5*; WT yeast gro inh: 22.4; KCC2 mod: -0.806

How did Oc1[nH]c2ccccc2c1N=NC(=S)NCCc1ccccc1 do in these assays?
Ins promoter up: 0.37; Insulin prom inh: 0.0; Lmaj promast: -1.5; ROMK primary: -0.14; WT yeast gro inh: 55.3; KCC2 mod: 19.7*

Results for O=C(C1CCCCN1S(=O)(=O)c1ccccc1[N+](=O)[O-])N1CCCC1 (stereo not given) ?
Ins promoter up: 0.39; Lmaj promast: 4.6; ROMK primary: 0.00849; WT yeast gro inh: -0.2; KCC2 mod: 0.028

Results for COCCn1cc(C(=O)N2CCCC(C)C2)c2c3ccccc3n(C)c2c1=O (stereo not given) ?
Ins promoter up: -0.32; Lmaj promast: -7.5; WT yeast gro inh: 12.6

What do the screens show for `COC(=O)c1cc(OC)c(OC)cc1NC(=S)N1CCCC1`?
Ins promoter up: -0.41; Lmaj promast: 87.9*; WT yeast gro inh: -6.1; KCC2 mod: 0.121

Results for CC(C(=O)N1CCCc2c1c(=O)oc1ccc(O)cc21)N1CCc2ccccc2C1 (stereo not given) ?
Ins promoter up: -0.55; Insulin prom inh: -38.9; Lmaj promast: 94.6*; WT yeast gro inh: 14.0; KCC2 mod: -1.11

What do the screens show for `CCC1(C)Cc2ccccc2C(Nc2c(C)n(C)n(-c3ccccc3)c2=O)=N1` (stereo not given)?
Ins promoter up: -0.21; Insulin prom inh: -37.1; Lmaj promast: 1.3; ROMK primary: 0.00496; WT yeast gro inh: 0.1; KCC2 mod: -0.785

How did COC(=O)c1c(NC(=O)c2ccc(N(C)S(=O)(=O)c3ccc(C)cc3)cc2)sc2c1CCCC2 do in these assays?
Insulin prom inh: 13.3; Lmaj promast: -3.1; ROMK primary: 0.0366; WT yeast gro inh: 5.2; KCC2 mod: 0.382

High-throughput results (PubChem)
